Shown are actives, neighbours in structure and some others; about 21% of the full set was active somewhere.
Cycloheximide cs: Cycloheximide Counterscreen for Small Molecule Inhibitors of Shiga Toxin; cell reporter, cycloheximide protein synthesis inhibition counterscreen; AID 2314, 2010; hit rate 12% among 300,000; max response, %; in the data active = max response mostly above about 13%, no sharp cut-off; inactive = mostly below about 14%; note: read at 38.3 µM for the half of the compounds with a filed dose; 0% is about no effect
Shiga toxin inh: A qHTS for Small Molecule Inhibitors of Shiga Toxin. hit rate 9.2% among 290,000. inhibition, % at 38.7 µM. Vero cells, Shiga toxin protein synthesis inhibition reporter; in the data active = inhibition mostly above about 28%, no sharp cut-off; inactive = mostly below about 43%; note: 0% is about no effect
NS1 inh: qHTS Assay for Inhibitors of Influenza NS1 Protein Function; Potency, µM (doses to about 46.1 µM), for inactives: at the highest dose activity, positive = more growth; hit rate 0.4% among 270,000; AID 2326, 2010; calls by dose curve; note: potency is the fitted concentration of half-maximal effect; actives are rising curves; nearly all actives have a fitted effect of over 50% in size
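In this qHTS, NS1 from influenza A is expressed in budding yeast, where it slows growth. Cells are switched from glucose to 2% galactose medium (pH 6.0, -URA), treated with compound, and growth recovery is read at OD600.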
Sm TGR block: qHTS Assay for the Inhibitors of Schistosoma Mansoni Peroxiredoxins | Potency, µM (highest dose often 114 µM), for the others: at the top dose activity change, negative = inhibition, actives largely listed as inhibitors | hit rate 3% among 360,000 | Schistosoma mansoni thioredoxin glutathione reductase (TGR), Q962Y6 | purified TGR, DTNB reduction, TNB absorbance 405 nm; note: potency is the fitted concentration of half-maximal effect; % is set by controls: 0 for no effect and ±100 for the full control effect; nearly all actives have a fitted effect of over 60% in size
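First, TGR (20 nM dispensed) and NADPH were mixed with compound. Second, a 15 min room-temperature incubation followed. Third, further NADPH and then DTNB were added to start the reaction. Finally, TNB absorbance was monitored kinetically.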
Pf growth 48h: Primary qHTS for delayed death inhibitors of the malarial parasite plastid, 48 hour incubation; P. falciparum luciferase growth in erythrocytes, 48 h; Potency, µM (highest dose often 28.7 µM), for the others: at the highest dose activity change, negative = inhibition, usual class: inhibitors; hit rate 5.9% among 310,000; AID 504832, 2011; note: potency is the fitted concentration of half-maximal effect; % is set by controls: 0 for no effect and ±100 for the full control effect
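Luciferase-expressing P. falciparum in infected erythrocytes (2% hematocrit, 0.1% parasitemia final) in RPMI 1640/0.5% Albumax were exposed to compound for 48 hours at 37 C, 5% CO2; growth read as luminescence.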
Pf growth 96h: Primary qHTS for delayed death inhibitors of the malarial parasite plastid, 96 hour incubation | AID 504834, 2011 | P. falciparum luciferase reporter growth, 96 h | hit rate 6.9% among 320,000 | Potency, µM (top dose mostly 28.7 µM), without a hit: top-dose activity change, negative = inhibition, actives largely listed as inhibitors; note: potency is the fitted concentration of half-maximal effect; % is set by controls: 0 for no effect and ±100 for the full control effect
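Infected RBCs, 2% Hct / 0.05% parasitemia final; luciferase-reporter P. falciparum; cpd 96 h, 37 C, 5% CO2; luciferase detection reagent; luminescence.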
Starred values were filed as active, the others as inactive; i = inactive; ? = inconclusive; / = no result shown; [ ] = another dose, or the depositor's remark. Unless noted, calls come from the whole dose curve; as a rule, active = well fitted curve in the direction sought with a large enough effect; inconclusive = small, poorly fitted or top-dose-only effect, or another doubt; inactive = no such curve, though single readings can be large; an effect the other way counts as inactive or inconclusive.

SMILES	Cycloheximide cs	Shiga toxin inh	NS1 inh	Sm TGR block	Pf growth 48h	Pf growth 96h
CCNc1nc(NCC)nc(ON=C(C)C)n1	-1.4	-7.8	-6.0%	-31.1%	3.7µM*	2.08µM*
Brc1ccc(C2=CC(c3ccco3)n3nnnc3N2)cc1 (stereo not drawn)	16.5*	56.8*	4.2%	-18.2%	25.0%	10.9%
O=C(NC1CC(=O)c2sccc21)c1ccc(Cl)cc1Cl (stereo not drawn)	31.5*	33.4	-4.6%	11.8%	120.2%	86.4%
Cn1c(CNC(=O)c2ccccc2)nnc1SCC(=O)Nc1nccs1	-3.0	-20.7	4.6%	/	5.2%	1.1%
Cc1cc(C)cc(OCC(=O)Nc2cccc3cccnc23)c1	/	/	/	4.5%	/	/
CCC(=O)c1ccc(OCc2ccc(C(=O)OC)o2)c(OC)c1	28.2*	52.2	-6.3%	5.1%	-38.2%	-0.3%
Cc1ccc(C(=O)c2ccc(C)cc2)cc1	40.4*	78.8*	/	4.1%	i	-27.6%
CC(C)[C@@]1(NC(=O)[C@@H]2C=C3c4cccc5[nH]cc(c45)C[C@H]3N(C)C2)O[C@@]2(O)[C@@H]3CCCN3C(=O)[C@H](Cc3ccccc3)N2C1=O	-1.8	-13.1	?	8.91µM*	2.94µM*	2.33µM*
COC(=O)C1=C(c2ccc(OC)c(OC)c2)C[C@@H]2CC[C@H]1N2C(=O)NCCc1ccccc1	/	/	/	-3.3%	?	-8.5%
CCCN1C(=O)S/C(=C\c2ccc(N3CCOCC3)o2)C1=O	40.9*	97.6*	/	8.91µM*	-25.5%	-8.9%
Clc1ccccc1OCc1nc(-c2ccncc2)no1	49.2*	85.7*	-66.6%	2.4%	143.1%	?
CC(NNC(=O)c1ccccc1)c1ccccc1 (stereo not drawn)	/	/	/	/	84.9%	94.4%
Cc1ccccc1N(CC(=O)NC1CCCC1)C(=O)c1oc(C(C)(C)C)cc1C	2.4	6.2	10.9%	4.6%	11.7µM*	?
O=c1[nH]c2ccccc2nc1C(F)(F)F	0.7	11.4	2.2%	10.6%	34.9%	1.8%
CCCNC(=O)c1c(C)cc(=O)oc1C	-2.7	-6.9	12.8%	0.0%	33.1%	6.57µM*
CC(=O)c1ccc(S(=O)(=O)N2CCCC(N(C)CCc3ccccn3)C2)cc1 (stereo not drawn)	-2.1	-3.9	3.6%	20µM*	-6.3%	36.6%
CC(C)/C(=N\NC(=O)Nc1ccccc1)c1ccccc1	18.3	26.7	-8.2%	32.7%	?	?
COc1ccccc1N(CC(O)COc1ccccc1C)S(=O)(=O)c1ccccc1 (stereo not drawn)	-0.9	-7.1	-18.2%	-0.6%	?	10.4µM*
CCOc1ccc(OCC)c(NC(=O)c2ccc(CNc3c(N4CCCC4)c(=O)c3=O)cc2)c1	-4.7	-10.8	-1.8%	-18.2%	11.7µM*	?
CCOCCn1c(=NC(=O)CSCC(=O)Nc2cc(C)on2)sc2cc(OC)ccc21	1.2	18.9	-16.2%	-5.8%	5.22µM*	5.22µM*
CCCCCCSc1cc(-c2nc3ccc(Cl)cn3c2NC2CCCCC2)ccc1OC	/	/	/	-2.3%	-20.6%	?
CSCCC(NS(=O)(=O)c1ccc(C)cc1)C(=O)N1CCN(S(=O)(=O)c2ccc(F)cc2)CC1 (stereo not drawn)	/	/	/	-1.9%	?	?
Cc1ccc(NC(=O)CCCc2c[nH]c3ccccc23)nc1	4.8	16.1	-3.8%	6.8%	10.2%	48.9%
NC1=NC[C@H](c2ccccc2)N1CCCCC1CCCCC1	-6.3	-3.2	-3.4%	7.9%	?	?
C=C[C@@H]1CN2CC[C@H]1C[C@H]2[C@H](O)c1ccnc2ccccc12	/	/	/	/	0.135µM*	0.0536µM*
SMILES	Cycloheximide cs	Shiga toxin inh	NS1 inh	Sm TGR block	Pf growth 48h	Pf growth 96h
COc1cccc(C2CC(=O)N3CN(c4cccc(Cl)c4C)CSC3=C2C#N)c1OC (stereo not drawn)	-7.0	-14.8	-33.8%	0.0%	/	0.928µM*
CCOC(=O)C1CCN(C(=S)Nc2cc(OC)c(OC)cc2C(=O)OC)CC1	-2.9	13.1	-6.6%	-19.5%	-15.9%	/
Cc1ccc(C2=NN(C(=S)Nc3ccccc3)C(c3ccco3)C2)cc1 (stereo not drawn)	38.6*	70.7*	?	5.8%	45.3%	9.28µM*
Nc1cccc(C(=O)OCC(=O)Nc2cccc3c2C(=O)c2ccccc2C3=O)c1	-2.4	-1.2	?	-5.1%	19.8%	-12.3%
NC(=O)COC(=O)c1ccc(-c2ccc(O)cc2)cc1	9.2	17.0	2.9%	-1.1%	91.1%	53.7%
Cc1ccc(/C=C\c2nccc3c2[nH]c2ccccc23)cc1	33.2*	58.6	-44.3%	/	2.62µM*	?
Cc1oc(/C=N/NS(=O)(=O)c2ccccc2)cc1Br	1.4	-10.0	-12.1%	0.112µM*	-8.3%	?
COc1nc(-c2ccccc2)ccc1-c1noc(COc2ccccc2)n1	16.9	23.6	-35.4%	-11.3%	4.3%	/
CCOc1ccc(-c2nn(CC(=O)NC3CCCC3)c3c2cnc2ccc(C)cc23)cc1	/	/	/	-1.7%	/	/
COc1ccc(OCC#CCN2CCNCC2)cc1	10.6	17.1	-9.3%	-25.8%	15.5%	1.85µM*
CCN(CC)S(=O)(=O)c1ccc2c(c1)c(=O)c(C(=O)N1CCN(c3cc(C)ccc3C)CC1)cn2C	/	/	/	-2.3%	/	/
CCC1=C(c2cc(OC)c(OC)c(OC)c2)C2(CCCC2)C(=O)O1	-1.5	-3.4	-14.3%	-19.4%	-24.7%	?
O=C(COc1ccc(F)cc1)N(c1ccccn1)C1CCCCC1	1.2	-4.7	-7.9%	-4.5%	-4.8%	-9.1%
CNC(=S)N/N=C(\C)c1ccc(C)c(C)c1	-1.4	48.8	-25.1%	-8.7%	?	?
O=C(CCCc1ccccc1)NC12CC3CC(CC(C3)C1)C2	45.5*	/	-47.7%	-15.2%	37.7%	-14.7%
O=C(O)c1ccc2c(c1)ncn2C1CCCCC1	-4.0	-2.0	4.3%	1.2%	?	25.9%
COc1cccc(CN(C(=O)COc2ccc(Cl)cc2)C2CCS(=O)(=O)C2)c1 (stereo not drawn)	-3.5	2.9	-18.7%	1.2%	?	-22.4%
Cc1ccc(-c2[nH]n3c(=O)c4c(nc3c2C)CCCC4)cc1	2.6	-5.3	?	3.1%	0.0465µM*	-27.8%
